# Screening results from PubChem.
# Rows were chosen to be rich in hits. Some 1.9% of all compounds tested hit in one or more screens of this group.
# PLCg1 inh – PLC-gamma1 enzyme inhibitors, primary screen, biochemical, fluorescence, purified enzyme | 1-phosphatidylinositol 4,5-bisphosphate phosphodiesterase gamma-1 (Homo sapiens), P19174 | fluorogenic substrate | inhibition, % at 12.2 µM | actives 0.84% (n = 370,000) | AID 720700, 2013; in the data active = inhibition above about 9.5%
# MsrA inh – bovine MsrA enzyme inhibitors, primary screen, biochemical, absorbance, HTS; purified bovine MsrA, absorbance read-out; inhibition, % at 15.5 µM; actives 0.75% (n = 360,000); in the data active = inhibition above about 4.5%;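 also: 0% = vehicle wells with enzyme and 100% = reference inhibitor wells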
# PLC-beta3 inh – human PLC-beta3 inhibitors, primary screen, biochemical, fluorescence; Purified PLC-beta3, fluorogenic substrate; inhibition, % at 12.2 µM; actives 0.18% (n = 370,000);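 also: 0% = median of compound wells on plate and 100% = full blocker control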
# Target sequence (Q01970 whole entry, looked up): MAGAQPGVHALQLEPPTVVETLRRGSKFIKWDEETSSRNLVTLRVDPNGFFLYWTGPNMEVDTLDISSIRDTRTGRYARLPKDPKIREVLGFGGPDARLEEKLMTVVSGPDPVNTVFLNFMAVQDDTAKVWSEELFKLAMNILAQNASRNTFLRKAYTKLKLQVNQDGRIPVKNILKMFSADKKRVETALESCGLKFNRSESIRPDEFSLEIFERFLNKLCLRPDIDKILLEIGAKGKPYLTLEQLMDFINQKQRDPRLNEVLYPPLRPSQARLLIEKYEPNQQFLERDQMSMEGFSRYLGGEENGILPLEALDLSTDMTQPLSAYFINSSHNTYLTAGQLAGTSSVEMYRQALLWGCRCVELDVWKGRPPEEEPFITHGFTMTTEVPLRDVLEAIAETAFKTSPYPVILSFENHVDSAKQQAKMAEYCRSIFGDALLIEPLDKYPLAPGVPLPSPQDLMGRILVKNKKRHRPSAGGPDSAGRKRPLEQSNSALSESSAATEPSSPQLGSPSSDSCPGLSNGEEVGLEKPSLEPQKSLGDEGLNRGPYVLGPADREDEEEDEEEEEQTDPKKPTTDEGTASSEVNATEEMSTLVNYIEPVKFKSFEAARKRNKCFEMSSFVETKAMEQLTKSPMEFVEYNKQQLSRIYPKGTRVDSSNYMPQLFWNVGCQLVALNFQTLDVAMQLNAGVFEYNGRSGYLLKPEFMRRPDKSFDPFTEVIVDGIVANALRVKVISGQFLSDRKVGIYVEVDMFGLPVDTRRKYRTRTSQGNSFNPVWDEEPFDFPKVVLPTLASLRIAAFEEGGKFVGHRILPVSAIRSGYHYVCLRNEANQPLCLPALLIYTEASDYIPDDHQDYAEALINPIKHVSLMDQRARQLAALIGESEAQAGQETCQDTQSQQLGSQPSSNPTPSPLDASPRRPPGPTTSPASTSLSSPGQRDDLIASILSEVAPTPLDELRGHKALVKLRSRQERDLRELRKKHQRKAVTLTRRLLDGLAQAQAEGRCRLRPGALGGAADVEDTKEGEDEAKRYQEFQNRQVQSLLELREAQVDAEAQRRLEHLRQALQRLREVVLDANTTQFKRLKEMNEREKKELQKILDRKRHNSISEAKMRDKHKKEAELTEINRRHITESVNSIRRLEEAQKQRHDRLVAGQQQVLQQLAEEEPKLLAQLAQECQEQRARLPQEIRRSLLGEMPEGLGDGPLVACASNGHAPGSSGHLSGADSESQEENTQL
# MsrA act – bovine MsrA enzyme activators, primary screen, biochemical, absorbance, HTS. actives 0.3% (n = 360,000). AID 602163, 2012. activation, % at 10.6 µM. purified bovine MsrA, absorbance read-out. Methionine sulfoxide reductase A (Bos taurus); in the data active = activation above about 7.5%;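 also: 0% = vehicle and 100% = reference activator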
# PLCg1 ctr – PLC-gamma1 enzyme inhibitors, counter-screen for PLC-beta3 inhibitor project, biochemical, fluorescence | inhibition, % at 12.3 µM | actives 3.1% (n = 3,300) | AID 743258, 2014 | shares compounds with PLCg1 inh | purified PLC-gamma1, fluorogenic substrate; in the data active = inhibition above about 9.5%
# PLCbeta3 conf – PLC-beta3 inhibitor confirmation, biochemical, fluorescence, purified enzyme; shares compounds with PLCg1 inh; fluorogenic substrate fluorescence; inhibition, % at 12.3 µM; actives 1% (n = 3,300); AID 743261, 2014
# Starred values were filed as active, the others as inactive; nt = no result given. Rule as the data show it, unless noted: active = inhibition above about 11%; inactive = the rest.
SMILES,PLCg1 inh,MsrA inh,PLC-beta3 inh,MsrA act,PLCg1 ctr,PLCbeta3 conf
Cc1cc(C)cc(N2CN=c3s/c(=C\c4ccco4)c(=O)n3C2)c1,-0.2,2.9,0.9,-8.0,nt,nt
COc1ccc(C2SCC(=O)N2CCCN(C)C)cc1 (stereo unspecified),8.2,1.1,13.2*,-4.9,-5.3,0.0
CCOC(=O)[C@]12CCCC=C1N(CCCOC)C(=O)[C@@H]2CC(=O)NCC12CC3CC(CC(C3)C1)C2,-0.6,nt,3.3,nt,nt,nt
O=C(Nc1ccc2c(c1)OCCO2)C(C1CC1)N1CCN(C/C=C/c2ccccc2)CC1 (stereo unspecified),1.4,-0.9,3.2,-2.0,nt,nt
O=C(CCc1ccccc1)N[C@H]1[C@@H](OC(=O)c2cnccn2)CCC[C@@]12C(=O)N(Cc1ccccc1)c1ccccc12,12.4*,nt,2.6,nt,14.2*,8.2
COc1ccc(S(=O)(=O)NCC(=O)NCc2cc(=O)n(C)c(=O)n2C)cc1C,9.9*,0.5,-5.4,1.5,-4.8,0.5
CN(C)CCC1c2ccc(Cl)cc2CCc2cccnc21 (stereo unspecified) (tested in a mixture with another compound),-4.3,-0.7,-6.1,-1.0,nt,nt
Cc1ccccc1NS(=O)(=O)c1cc(S(C)(=O)=O)ccc1C,0.8,-0.4,2.0,-3.2,nt,nt
CN(CCNC(=O)C1CCN(S(=O)(=O)c2cnc[nH]2)CC1)Cc1ccccc1,12.4*,-1.0,1.0,-4.4,8.1,9.4
COc1cccc(CNC(=O)C2CCCN(c3ncccn3)C2)c1OC (stereo unspecified),-10.3,nt,-8.9,nt,nt,nt
CCN1CCN(C(=O)CN(CCc2ccccc2)S(C)(=O)=O)CC1,9.9*,1.0,3.2,5.0,-6.1,-0.3
COc1ccc(C2CC(=O)C(c3ccc4ccccc4c3)=CN2Cc2ccccc2)cc1 (stereo unspecified),-85.9,1.1,-100.4,nt,nt,nt
CCOC(=O)c1cnn(CCOC(=O)c2cccc(F)c2)c1NC(=O)c1cccc(F)c1,11.8*,1.9,6.7,-6.0,-5.9,-2.7
CCCCc1c(C(=O)O)cc(OC)cc1C(=O)O,7.6,0.5,4.1,-1.7,nt,nt
O=C(NCCc1cn2cccnc2n1)C1CCC(=O)N(Cc2ccccc2F)C1 (stereo unspecified),-334.4,0.6,-455.8,-2.0,nt,nt
CC1CCC(NC(=O)CN2C(=O)c3ccccc3S2(=O)=O)CC1 (stereo unspecified),12.2*,0.9,-0.5,-3.7,-2.0,1.3
COc1ccc(S(=O)(=O)N2CCCC(C(=O)N3CCOCC3)C2)cc1Cl (stereo unspecified),0.2,-1.1,-4.4,-1.3,nt,nt
COc1cc2[nH]c(=O)n(CCCCCC(=O)NC3CCCC3)c(=O)c2cc1OC,10.3*,1.4,-4.7,-0.9,-0.4,-5.6
CC(C)(C)c1cc(=O)n(-c2ccccc2)[nH]1,27.6*,-0.3,8.8,-6.8,7.0,2.2
COc1ccc(CNC(=O)OC2CC3CC2[C@H]2CCCCN2C3)cc1 (stereo partly specified),-0.8,nt,-1.8,nt,nt,nt
CC(C(=O)N1CCN(Cc2ccccc2)CC1)n1ncn2cccc2c1=O (stereo unspecified),0.7,0.1,0.0,-0.9,nt,nt
COc1cccc(COCCN2CCN(S(=O)(=O)c3ccc(C)cc3)CCC2=O)c1,12.2*,1.1,9.9,-1.1,-6.6,-4.5
CN1CCN(C(=S)Nc2ccc(Cl)cc2Cl)CC1,10.4*,-0.2,2.4,-3.7,-0.4,2.8
CCCn1c(O)c(N=NC(=O)CNC(=O)c2cccnc2)c2ccccc21,2.0,2.2,-3.9,0.9,nt,nt
CCc1ccc[n+](-c2[nH]c(=O)sc2/C=N/N=C(\[O-])c2cccnc2)c1,6.0,4.1,0.8,-1.0,nt,nt
SMILES,PLCg1 inh,MsrA inh,PLC-beta3 inh,MsrA act,PLCg1 ctr,PLCbeta3 conf
CC[C@]12c3[nH]c4ccc(Cl)cc4c3CCN1C(=O)[C@@H](CC(=O)NCc1ccco1)C[C@@H]2C(=O)N1CCN(C(=O)c2ccco2)CC1,-1.1,1.6,-3.7,-0.2,nt,nt
Cc1ccccc1NC(=O)OCCCN1C(=O)CCC12CCC(C)CC2 (stereo unspecified),2.4,nt,-0.2,nt,nt,nt
Cc1nnn(-c2nonc2N)c1C(=O)N/N=C/c1ccccc1O,-0.1,0.4,-1.2,-0.3,nt,nt
CC(C)C(CCNC1CCN(C)CC1)c1ccc(Cl)cc1 (stereo unspecified),3.3,1.5,4.7,-2.6,nt,nt
CCCNC(=O)COC(=O)CCC(=O)c1ccc(F)cc1,9.8*,-1.2,7.0,-10.0,-1.9,-7.1
CS(=O)(=O)N(CC(=O)Nc1ccccc1C(=O)N1CCOCC1)c1ccc2c(c1)OCO2,-2.1,-0.1,-1.2,-0.3,nt,nt
C=CCn1c(SCC(=O)Nc2ccccc2-c2ccccc2)nnc1-c1ccc(Cl)cc1,10.2*,nt,-7.4,nt,-7.0,-4.1
COCC(=O)N1CCCC(CNS(=O)(=O)c2ccc(OC)cc2)C1 (stereo unspecified),14.2*,1.5,4.6,-0.6,-5.4,-6.1
O=c1[nH]nc(-c2ccc(NCCCO)c([N+](=O)[O-])c2)c2ccccc12,13.2*,1.1,3.4,-1.9,-1.9,-5.7
N#CCC[C@@H]1CC[C@]2(CCCN(Cc3ccc(Br)cc3)C2)O1,9.5*,nt,3.0,nt,2.6,4.6
CCNC(=S)N/N=C/c1ccc(OCC(=O)Nc2ccc(OC)cc2)c(OC)c1,15.6*,3.5,16.7*,-4.8,5.3,-0.8
CCSc1cc(C)nc2ncnn12,13.1*,1.1,13.7*,2.1,-12.9,-5.8
CCOC(=O)c1ccc(NC(=O)CSc2nnc(SCc3cccc4ccccc34)s2)cc1,12.1*,nt,8.7,nt,-4.8,-6.6
O=C(NCC1CCN(Cc2ccc(Cl)cc2)CC1)C1CCCN(c2ncnc3c2nc2n3CCCCC2)C1 (stereo unspecified),10.8*,1.2,-7.4,-5.0,-3.1,-1.5
CCOC(=O)CNC(=O)Cc1ccc(Cl)cc1,10.2*,1.3,-3.3,-4.1,-4.0,-0.3
COC(=O)[C@]12C[C@H](CC(=O)N3CCSCC3)C(=O)N(CCc3ccc(OC)c(OC)c3)C1=C[C@H](C(C)C)O[C@@H]2C1CC1,-1.1,nt,3.0,nt,nt,nt
CCn1c(SCC(=O)Nc2ccc(C(=O)OC)cc2)nnc1-c1cccc(Cl)c1,0.2,nt,-0.5,nt,nt,nt
Cc1cnc(C(=O)OCC(=O)Nc2ccc(Cl)cc2)cn1,11.6*,1.0,5.2,0.4,-7.7,-4.2
Cc1[nH]c2ccccc2c1/C=N/n1cnnc1,-2.4,2.2,-1.2,-2.2,nt,nt
CC(C)NC(=O)C1(C)Cc2c(-c3ccc(C(N)=O)cc3)ccnc2O1 (stereo unspecified),1.4,0.4,12.4*,1.2,-6.5,-1.6
O=C(COC(=O)COc1ccccc1[N+](=O)[O-])NCc1ccc2c(c1)OCO2,13.5*,2.0,8.2,-1.4,-5.2,0.2
